Molecules are shown by their SMILES. The campaign covered roughly 2,100 compounds. About 1,100 (52%) were called active. Inconclusive results (about 27%) are left out. Calls come from the whole dose curve; as a rule, active = well fitted inhibition curve with a large enough effect; inconclusive = small, poorly fitted or top-dose-only effect; inactive = no such curve, though single readings can be large or run the other way. The set was probably picked from earlier hits. Some of the results follow.
Potency is the fitted concentration of half-maximal effect.

The assay deals with DNA dC->dU-editing enzyme APOBEC-3G (Homo sapiens) (UniProt Q9HC16). The experiment in a line: qHTS for inhibitors of Vif-A3G interactions: Cherry picks counterscreen.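 For max response: max response given as percent of control signal.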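 Note: hits raise yellow fluorescence by blocking Vif-driven A3G-eYFP degradation; nearly all actives have a fitted effect of over 70% in size.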 The following applies: HeLa A3G-eYFP + Vif (tagged APOBEC3G with the HIV-1 protein that degrades it), eYFP fluorescence, 24 h. Put shortly: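 HeLa cells stably expressing A3G-eYFP and Vif were treated for 24 h at 37 deg C with compounds at several concentrations; yellow fluorescence (Ex 488 nm, Em 500-530 nm) read by Acumen Explorer, MG132 as positive control.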
DNA dC->dU-editing enzyme APOBEC-3G (Homo sapiens), sequence (Q9HC16 whole entry, looked up): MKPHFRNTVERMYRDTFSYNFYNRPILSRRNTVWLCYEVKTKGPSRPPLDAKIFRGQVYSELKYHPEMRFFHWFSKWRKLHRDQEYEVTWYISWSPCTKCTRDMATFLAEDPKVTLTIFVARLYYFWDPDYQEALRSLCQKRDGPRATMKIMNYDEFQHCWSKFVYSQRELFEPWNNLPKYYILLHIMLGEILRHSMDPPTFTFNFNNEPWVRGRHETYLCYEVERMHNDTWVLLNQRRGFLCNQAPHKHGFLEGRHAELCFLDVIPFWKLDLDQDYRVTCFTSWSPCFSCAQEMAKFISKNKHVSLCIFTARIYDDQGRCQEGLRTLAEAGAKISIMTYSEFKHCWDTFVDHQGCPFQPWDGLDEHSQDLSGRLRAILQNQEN
For orientation: In qHTS, concentration-response curves come from the screen itself.
`O=C(c1cc(-c2ccncc2)nc2ccccc12)N1CCN(c2ccccn2)CC1`: the Potency is 9.94 µM (active).
The same measure, in the same setting: to `CCOC(=O)Nc1ccc2c3c(cccc13)-c1ccccc1-2` belongs 2.31 µM (active).
`CC(=O)Nc1ccc(-c2ccnc3c2CC(C)(C(=O)NCc2ccco2)O3)cc1` (stereo not given): the Potency was 7.04 µM (active).
Still for that read-out and setting: the same measure for `O=C1CC(c2ccccc2)Cc2[nH]c(=O)c(-c3nc(-c4cccc(Cl)c4)cs3)cc21` (stereo not given): 2.59 µM (active); for `COC(=O)Cn1c(C)c(/C=C/c2cc[n+](C)cc2)c2ccccc21`: 9.2 µM (active).
Regarding `O=C(Nc1nc2ccccc2s1)c1ccc([N+](=O)[O-])o1`, the max response is -24.2% (inactive).
On to `Cc1ccc(-c2nc(SCCOc3ccccc3C)n3[nH]c(=O)cc3n2)cc1`, for which the max response was 23% (inactive).
For `COc1cc(N(C)C)c(OC)cc1/C=C/c1ccnc2ccccc12`, the Potency is 23.1 µM (active).
Still for that read-out and setting: the same measure for `Cc1cc(N)cc(C)c1-c1c(Br)cc(N)cc1Br`: 8.86 µM (active); for `CCn1c2ccccc2c2cc(NC(=O)CNCc3ccccc3OC)ccc21`: 6.27 µM (active).
Turning to `N#CCSc1ccccc1NC(=O)CN1C(=O)C2CC=CCC2C1=O` (stereo not given), the Potency is 11.2 µM (active).
Regarding `COc1ccccc1Nc1cc2cc(Br)ccc2c(=O)[nH]1`, the Potency was 15.8 µM (active).
As for `Nc1nonc1-c1nc2ccccc2n1CC(=O)Nc1cccc(C(F)(F)F)c1`, the Potency is 18.4 µM (active).
Regarding `C=CCOc1c(Cl)cc(C(=S)N2CCCC2)cc1OCC`, the Potency is 15.8 µM (active).
Same read-out and setting: to `COc1ccc(C)cc1Nc1c2c(nc3ccccc13)CCC2` belongs 0.886 µM (active); to `CCc1ccc(NC(=O)c2sc3nc(C)c(C(=O)Nc4ccc(C)cc4C)c(-c4ccco4)c3c2N)cc1`, 23.1 µM (active); to `O=C(NCc1cccc(C(F)(F)F)c1)c1cccc2c1C(=O)c1ccc(N3CCC(Cc4ccccc4)CC3)cc1S2(=O)=O`, 23.1 µM (active).
On the same count and under the same terms, the same measure for `Cc1ccc2nc(/C(C#N)=C/c3ccc(-c4cccc(Cl)c4)o3)[nH]c2c1`: 8.2 µM (active); for `COc1ccc(-c2cnc3c(NC=O)cc(-c4cc(OC)c(OC)c(OC)c4)cn23)cc1OC`: 12.5 µM (active); for `O=C(NCc1ccccc1)C(=O)NCC1COc2ccccc2O1` (stereo not given): 12.5 µM (active).
Take `CN(C)CCCN(C(=O)/C=C/c1cccs1)c1nc2ccc(F)cc2s1`: the max response was -22.2% (inactive).
`Cc1c(N2C(=O)/C(=C/c3ccc(N(C)C)cc3)N(C)C2=S)c(=O)n(-c2ccccc2)n1C`: the Potency was 20.6 µM (active).
`Cc1ccc2nc(NS(=O)(=O)c3ccc(Cl)cc3)c(Nc3ccc(C(=O)O)cc3)nc2c1`: the max response is 2.4% (inactive).
In the case of `C(=C\c1c[nH]c2ccccc12)/c1ccc2ccccc2n1`, the Potency was 16.4 µM (active).
On the same count and under the same terms, to `CCN1C/C(=C/c2cccc([N+](=O)[O-])c2)C(=O)/C(=C/c2cccc([N+](=O)[O-])c2)C1` belongs 5.59 µM (active).

(Values after PubChem BioAssay AID651813 (National Center for Advancing Translational Sciences (NCATS), 2012).)
